# Source: PubChem
# Compounds with a hit are over-represented: about 19% of the library has one in this group of screens.
# IL-1B inflam inh: inhibitors of inflammasome signaling (IL-1 beta secretion); actives 4.7% (n = 360,000); THP-1 LPS/ATP IL-1B secretion, AlphaLISA, 16 h; active compounds read low; activity change, % at 57.5 µM; in the data active = activity change below about -50%; inconclusive = mostly about -30% to -49%
#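 THP-1 cells pretreated 1 hr with compounds (up to 57.5 uM final), then stimulated with LPS (250 ng/mL final) plus ATP (1.25 mM final); secreted IL-1B measured by AlphaLISA after 16 hr, decreased signal indicating inhibition.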
# HT1080NT lethal: kills 2HG-producing HT-1080-NT fibrosarcoma cells | actives 1.6% (n = 360,000) | Potency, µM (series often up to 46.1 µM), actives largely listed as cytotoxic | HT-1080-NT fibrosarcoma viability, CellTiter-Glo ATP luminescence, 48 h;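 also: NT is the 2HG producing partner of a matched IDH1 knockdown line; nearly all actives have a fitted effect of over 55% in size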
#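 HT-1080-NT fibrosarcoma cells (2HG-overproducing), 750 cells/well in RPMI with 5% FBS, dosed after 2 h and incubated 48 h at 37C. CellTiter-Glo luminescence normalized to DMSO and no-cell wells; concentration-response curves fitted and classed.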
# HT1080 IDH1KD tx: kills HT-1080 cells with IDH1 knockdown | Potency, µM (doses to about 46.1 µM), usual class: cytotoxic | HT-1080 IDH1 knockdown viability, ATP luminescence, 48 h | actives 2% (n = 360,000)
#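 IDH1KD HT-1080 cells, 750/well, RPMI + 5% FBS; compound pinned after 2 h settling; 48 h, 37 °C; CellTiter-Glo luminescence; % activity normalised to DMSO and no-cell wells; curves fitted, classed by r2 and efficacy.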
# DT40 TDP1 no CPT: qHTS for Inhibitors of human tyrosyl-DNA phosphodiesterase 1 (TDP1): qHTS in cells in absence of CPT. DT40 Tdp1-/- hTDP1 cells, no CPT, ATP luminescence, 48 h. Potency, µM (titrated, usually from 46.2 µM), most hits filed as inhibitors. actives 15% (n = 420,000); also: nearly all actives have a fitted effect of over 55% in size
#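 Seeded 400 DT40-hTDP1 cells/well (vehicle DMSO, no 20 nM CPT); pinned compounds; ≥48 hr at 37 °C; CellTiter-Glo luminescence as viability measure.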
# DT40 TDP1 CPT: growth inhibition of DT40 Tdp1-/-;hTDP1 cells with camptothecin (screen for TDP1 inhibitors) | AID 686979 | Potency, µM (titrated, usually from 46.2 µM), actives largely listed as inhibitors | chicken DT40 Tdp1-/-;hTDP1 cells + 20 nM CPT, ATP luminescence, 48 h | actives 12% (n = 420,000); also: nearly all actives have a fitted effect of over 55% in size
#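 Chicken DT40 Tdp1-/- cells complemented with human TDP1, 400 cells/well, exposed to compounds plus 20 nM camptothecin for at least 48 h at 37 C; viability read as ATP content by CellTiter-Glo luminescence.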
# Numbers stand for hits; – = inactive; ? = inconclusive; · = no result shown; [ ] = dose if it differs, or a comment. Unless noted, calls follow the shape of the dose curve; as a rule, active = well fitted curve in the direction sought with a large enough effect; inconclusive = small, poorly fitted or top-dose-only effect, or another doubt; inactive = no such curve, though single readings can be large; an effect the other way counts as inactive or inconclusive.
SMILES,IL-1B inflam inh,HT1080NT lethal,HT1080 IDH1KD tx,DT40 TDP1 no CPT,DT40 TDP1 CPT
O=C1NC(c2ccncc2)Nc2ccccc21 (stereo unspecified),–,–,–,–,–
O=Cc1cn(CC(=O)N2CCCCC2)c2ccccc12,–,–,–,?,–
Cc1ccc2nc(N(Cc3cccnc3)C(=O)Cc3ccccc3)sc2c1,·,·,·,–,–
O=C(CN1C(=O)NC2(CCc3ccccc32)C1=O)c1ccc(F)c(F)c1 (stereo unspecified),–,–,–,?,–
CCOC(=O)c1c(-c2cc(OC)c(OC)c(OC)c2)csc1NC(=O)c1ccccc1,–,–,–,18µM,?
COc1cccc(CNC(=O)CN2C(=O)c3ccccc3S2(=O)=O)c1,–,–,–,–,–
CC1Cc2cc(S(=O)(=O)N3CCC(C(=O)N4CCN(c5ccccc5F)CC4)CC3)ccc2N1C(=O)C1CC1 (stereo unspecified),-51.5,–,–,?,?
Cc1cc(OCCCCCn2ccnc2)cc(C)c1Cl,–,?,?,13µM,?
O=C(c1cccc(S(=O)(=O)Nc2ccc(F)cc2)c1)N1CCOCC1,–,–,–,–,–
CN(C)c1ccc(CNC(=O)C2(C)Cc3c(-c4ccc(N(C)C)cc4)ccnc3O2)cc1 (stereo unspecified),–,?,?,18µM,?
COc1cc(NC(=O)c2ccc(OC)c([N+](=O)[O-])c2)ccc1NC(=O)c1cccs1,–,–,–,–,–
COC(=O)C1N2C(=O)[C@@H](NC(=O)COc3ccccc3)[C@H]2SC1(C)C (stereo partly specified),–,–,–,–,–
C=C(C)c1ccc(C(C)(C)NC(=O)N2CCN(C)CC2)cc1,–,–,–[9.24 µM],20.6µM,16.4µM
COc1ccc(CCNCC(O)COc2c(C)cccc2C)cc1OC (stereo unspecified),-67,–,–,?,–
COc1ccc(OC)c(NC(=O)c2ccc(-c3nc(COc4ccccc4)c(C)o3)cc2)c1,·,·,·,13µM,?
CCOC(=O)C(C)NC(=O)C1CCN(c2ncnc3c2nc2n3CCCCC2)CC1 (stereo unspecified),·,·,·,–,?
CCCCc1ccc(-c2csc(/C(C#N)=C\c3ccc(C)o3)n2)cc1,-50.1,–,–,–,–
CCOC(=O)C1=NN(C(=O)Nc2cccc(C(F)(F)F)c2)C2C(=O)N(c3cccc(C(F)(F)F)c3)C(=O)C12 (stereo unspecified),–,–,–,–,–
CCC(OC(=O)C1=Cc2ccccc2OC1)C(=O)NCc1ccco1 (stereo unspecified),–,–,–,26µM,–
Cc1ccc2nc(=O)c(NNc3ccccc3)cnc2c1,–,–,–,10µM,?
C[C@@H]1CN([C@@H](C)CO)C(=O)CCCn2nncc2CO[C@H]1CN(C)S(=O)(=O)c1ccc(Oc2ccccc2)nc1,–,–,–,–,–
CCCC(C)C(=O)Nc1nc(C)c(-c2csc(Nc3cc(Cl)ccc3C)n2)s1 (stereo unspecified),–,–,–,?,?
CCC1=NN(C(=O)C(=O)Nc2ccccc2OC)C(O)(C(F)(F)F)C1 (stereo unspecified),–,2.82µM,1.41µM,?,–
CCNc1ncc2nc(-c3ccc(OC)cc3)c(=O)n(Cc3ccc(F)cc3)c2n1,·,·,·,–,–
CCCCN1CC(c2nc3ccccc3n2CCCCOc2cc(C)cc(C)c2)CC1=O (stereo unspecified),·,·,·,7.3µM,12µM
SMILES,IL-1B inflam inh,HT1080NT lethal,HT1080 IDH1KD tx,DT40 TDP1 no CPT,DT40 TDP1 CPT
O=C1OCCC1=Cc1ccccc1,–,–,–,–,–
Cc1ccc(C(=O)N2CCN(c3ccccc3)CC2)cc1NC(=O)c1nsc2ccccc12,·,·,·,?,21µM
O=C(Nc1cccc(OC(=O)c2cccnc2)c1)c1cccnc1,–,–,–,10µM,10µM
O=C(Oc1cccc2ccccc12)c1ccccc1,–,–,–,?,–
Cn1cnc(S(=O)(=O)N2CCC(C(=O)Nc3ccc(Cl)c(C(F)(F)F)c3)CC2)c1,·,·,·,13µM,16µM
O=C1NC[C@@H](Cc2cccc3ccccc23)N(CC2CCCCC2)C1=O,?,–,–,?,?
COc1cccc(NC(=O)CN(c2ccccc2OC)S(=O)(=O)c2cccs2)c1,–,–,–,21µM,?
Cc1ccccc1CSc1nccn1-c1ccccc1,–,–,–,?,–
Fc1cccc(NC(=S)NNc2ccccc2)c1,–,–,–,2.6µM,3.3µM
COc1cc(OC)c(NC(=O)c2c(C)oc3ncn(C)c(=O)c23)cc1Cl,·,·,·,–,–
CCCC1=Nc2cc(C(=O)NCCN3CCOCC3)ccc2Sc2ccccc21,–,?,–,–,–
O=S(=O)(c1ccccc1)N1CCC2(CCCN(c3ccccn3)C2)CC1,·,·,·,21µM,?
COc1ccc(S(=O)(=O)CCC(=O)N2CCN(c3ccc([N+](=O)[O-])cc3)CC2)cc1,?,–,–,3.7µM,10µM
COc1cccc2cc(/C(=N/O)c3ccc(Br)cc3)oc12,–,–,–,?,?
Nc1c(N(CCC2=CCCCC2)C(=O)c2ccco2)c(=O)[nH]c(=O)n1Cc1ccccc1,–,–,–,?,?
COc1ccc(C(=O)CCN2CCN(c3ccccc3OC)CC2)cc1,?,?,–,5.2µM,3.7µM
COc1ccc(S(=O)(=O)N(CC(=O)NC(C)c2ccccc2)c2ccc(C)cc2)cc1OC (stereo unspecified),·,·,·,5.8µM,?
COC(=O)c1c(NC(=O)CC2Nc3cc(C)c(C)cc3NC2=O)sc(C)c1C (stereo unspecified),–,–,–,?,21µM
COc1ccc(N2c3ccccc3CN(Cc3ccccc3)[C@@H](C)[C@H]2Cc2cccnc2)cc1,–,?,?,21µM,?
Cc1c2cnn(CC(=O)NCc3ccc(F)cc3)c(=O)c2c(C)n1Cc1cccc(Cl)c1,·,·,·,4.11µM,4.11µM
CCN(CC)C(=O)c1c(-c2ccccc2)c(-c2ccccc2)nn(C)c1=O,·,·,·,–,–
C/C(=N/NC(=O)c1ccc(C)nc1)c1ccc2c(c1)CCCC2,–,16µM,23µM,23µM,15µM
COc1ccc(CCNC(=O)c2ccc3c(c2)N(Cc2ccccc2Cl)C(=O)c2ccccc2S3)cc1OC,·,·,·,7.3µM,6.5µM
COc1ccc(NC(=O)C2CCC(CNS(=O)(=O)c3csc(C(N)=O)c3)CC2)cc1 (stereo unspecified),·,·,·,–,?
COc1ccc(CNC(=O)CCCn2c(=O)c3cccn3c3ccc(F)cc32)cc1OC,·,·,·,18µM,18µM
CC(C)n1c(=O)c2ccccc2n1S(C)(=O)=O,–,–,–,–,–
